Assay results as given in PubChem BioAssay (EPA / NIEHS).
Calls of active or inactive are those of the source. Rule for the calls: active = hit-call score of the fitted dose curve at least 0.9, where 1 is the maximum; inactive = score below 0.9.

Assays:
[1] = molecular target: Bile acid receptor (Homo sapiens) (UniProt Q96RI1); assay: ATG_IR1_CIS: Attagene CIS-FACTORIAL HepG2 Assay for human Nuclear Receptor Subfamily 1 Group H Member 4 (NR1H4), IR1 submotif (AID 2282946); settings: IR1 reporter transcription, actives raise or lower the signal
Chain of Bile acid receptor (Homo sapiens) (Q96RI1 whole entry, looked up): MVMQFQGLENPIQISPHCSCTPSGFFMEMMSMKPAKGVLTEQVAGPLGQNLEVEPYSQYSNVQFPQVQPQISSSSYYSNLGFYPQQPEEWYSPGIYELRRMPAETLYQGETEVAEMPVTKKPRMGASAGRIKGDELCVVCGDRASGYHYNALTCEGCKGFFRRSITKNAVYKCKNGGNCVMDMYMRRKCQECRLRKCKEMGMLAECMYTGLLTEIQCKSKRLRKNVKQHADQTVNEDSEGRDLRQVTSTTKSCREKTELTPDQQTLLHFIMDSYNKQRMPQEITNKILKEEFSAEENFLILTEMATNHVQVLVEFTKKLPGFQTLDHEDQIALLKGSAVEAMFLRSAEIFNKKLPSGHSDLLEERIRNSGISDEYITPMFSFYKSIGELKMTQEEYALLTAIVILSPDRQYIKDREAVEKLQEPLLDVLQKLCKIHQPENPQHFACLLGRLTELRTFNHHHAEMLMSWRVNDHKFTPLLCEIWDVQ
Method in brief: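 Transient MRTU transfection, HepG2; 24 h dosing; RNA → RT-PCR → 6-FAM primer extension → HpaI digest → capillary electrophoresis fluorescence. Gain/loss of signal fitted relative to DMSO.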

[2] = ATG_GRE_CIS: Attagene CIS-FACTORIAL HepG2 Assay for human Glucocorticoid Response Elements (GRE) (AID 2282947); settings: HepG2 GRE cis-reporter, Attagene multiplex mRNA; actives raise or lower the signal
Method in brief: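 Following 24 h chemical exposure of transiently transfected HepG2 cells, total RNA was reverse-transcribed and reporter cDNA amplified, fluorescently labelled and sized by capillary electrophoresis. Signal gain or loss was fitted relative to DMSO vehicle.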

[3] = ATG_ISRE_CIS: Attagene CIS-FACTORIAL HepG2 Assay for human Interferon Regulatory Factor 1 (IRF1) binding to an Interferon-Stimulated Response Element (ISRE) (AID 2282948); settings: HepG2 ISRE cis-reporter (Attagene), mRNA transcription readout; actives raise or lower the signal
Method in brief: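 Transfected HepG2 (multiple reporter transcription units, cis elements) dosed 24 h. RNA → oligo(dT) RT → PCR → 6-FAM primer extension → HpaI → CE. DMSO = negative control/baseline.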

[4] = ATG_M_32_CIS: Attagene CIS-FACTORIAL HepG2 Assay for M32 Transcription Factor (Internal Marker) (AID 2282949); settings: HepG2 Attagene cis-factorial M32 reporter, mRNA; actives raise or lower the signal;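 note: background control marker of the multiplexed CIS panel rather than a real target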
Method in brief: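 HepG2 cells transiently transfected with multiplexed cis-regulated reporter units, dosed 24 h. Reporter mRNA quantified by RT-PCR, 6-FAM labelling, HpaI digestion and capillary electrophoresis; bidirectional fit vs DMSO.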

[5] = ATG_M_06_CIS: Attagene CIS-FACTORIAL HepG2 Assay for M06 Transcription Factor (Internal Marker) (AID 2282950); settings: HepG2 Attagene CIS-FACTORIAL M06 internal marker reporter; actives raise or lower the signal
Method in brief: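 One of many multiplexed endpoints: HepG2 reporter mRNA after 24 h dosing, detected by RT-PCR and capillary electrophoresis fluorescence; gain or loss of signal analysed against DMSO.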

[6] = molecular target: Hypoxia-inducible factor 1-alpha (Homo sapiens) (UniProt Q16665); assay: ATG_HIF1a_CIS: Attagene CIS-FACTORIAL HepG2 Assay for human Hypoxia Inducible Factor 1 (HIF1A) (AID 2282951); settings: HepG2 Attagene cis-factorial HIF1a reporter transcription; actives raise or lower the signal
Chain of Hypoxia-inducible factor 1-alpha (Homo sapiens) (Q16665 whole entry, looked up): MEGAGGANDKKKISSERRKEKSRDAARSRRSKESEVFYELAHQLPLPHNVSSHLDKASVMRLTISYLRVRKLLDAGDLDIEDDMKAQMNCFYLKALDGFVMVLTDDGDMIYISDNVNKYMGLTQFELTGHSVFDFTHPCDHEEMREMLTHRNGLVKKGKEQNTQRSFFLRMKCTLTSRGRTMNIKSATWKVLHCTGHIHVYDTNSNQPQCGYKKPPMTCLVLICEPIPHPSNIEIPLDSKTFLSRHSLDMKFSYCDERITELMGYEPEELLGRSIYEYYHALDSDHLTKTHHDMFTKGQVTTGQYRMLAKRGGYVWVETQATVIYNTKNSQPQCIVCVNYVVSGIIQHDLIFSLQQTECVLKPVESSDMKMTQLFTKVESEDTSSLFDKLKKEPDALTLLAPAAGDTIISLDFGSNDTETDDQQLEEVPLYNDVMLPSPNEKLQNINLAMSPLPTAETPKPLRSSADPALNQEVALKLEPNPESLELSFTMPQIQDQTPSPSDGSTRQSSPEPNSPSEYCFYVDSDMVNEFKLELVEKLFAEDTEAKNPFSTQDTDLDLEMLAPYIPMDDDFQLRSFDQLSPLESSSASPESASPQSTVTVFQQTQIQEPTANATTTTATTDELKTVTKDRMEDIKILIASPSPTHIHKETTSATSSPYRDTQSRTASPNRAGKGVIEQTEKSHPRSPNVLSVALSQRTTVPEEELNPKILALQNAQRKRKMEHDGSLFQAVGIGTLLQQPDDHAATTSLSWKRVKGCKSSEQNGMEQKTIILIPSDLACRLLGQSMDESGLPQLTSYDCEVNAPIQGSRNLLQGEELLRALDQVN
Method in brief: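 Activity is fitted in both directions relative to DMSO. Reporter transcripts are read by RT-PCR, fluorescent primer extension and capillary electrophoresis after 24 h chemical treatment. The cells are HepG2 carrying transiently transfected cis-element-driven reporter units responding to endogenous factors.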

[7] = molecular target: Hepatocyte nuclear factor 6 (Homo sapiens) (UniProt Q9UBC0); assay: ATG_HNF6_CIS: Attagene CIS-FACTORIAL HepG2 Assay for human Hepatocyte Nuclear Factor 6 (HNF6) (AID 2282952); settings: HepG2 Attagene cis-factorial HNF6 reporter transcription; actives raise or lower the signal
Chain of Hepatocyte nuclear factor 6 (Homo sapiens) (Q9UBC0 whole entry, looked up): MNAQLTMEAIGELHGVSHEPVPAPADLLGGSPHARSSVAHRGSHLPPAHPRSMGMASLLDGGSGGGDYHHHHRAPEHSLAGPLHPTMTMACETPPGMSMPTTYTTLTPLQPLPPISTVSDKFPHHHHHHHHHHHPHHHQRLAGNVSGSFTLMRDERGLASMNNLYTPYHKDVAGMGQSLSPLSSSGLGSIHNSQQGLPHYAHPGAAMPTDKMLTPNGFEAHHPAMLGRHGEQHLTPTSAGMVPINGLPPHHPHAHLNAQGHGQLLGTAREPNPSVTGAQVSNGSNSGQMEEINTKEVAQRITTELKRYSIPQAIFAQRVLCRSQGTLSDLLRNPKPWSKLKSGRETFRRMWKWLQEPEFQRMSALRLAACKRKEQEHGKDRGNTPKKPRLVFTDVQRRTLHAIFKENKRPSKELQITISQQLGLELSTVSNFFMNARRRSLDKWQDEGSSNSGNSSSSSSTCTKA
Method in brief: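 Transiently transfected HepG2 cells expressing cis-regulated reporter transcription units were exposed to chemical for 24 h in a 24-well format. Reporter transcript abundance was determined by fluorescence capillary electrophoresis.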

[8] = molecular target: Heat shock factor protein 1 (Homo sapiens) (UniProt Q00613); assay: ATG_HSE_CIS: Attagene CIS-FACTORIAL HepG2 Assay for human Heat Shock Transcription Factor 1 (HSE) (AID 2282953); settings: HepG2 HSE cis-reporter, Attagene RNA transcription; actives raise or lower the signal
Chain of Heat shock factor protein 1 (Homo sapiens) (Q00613 whole entry, looked up): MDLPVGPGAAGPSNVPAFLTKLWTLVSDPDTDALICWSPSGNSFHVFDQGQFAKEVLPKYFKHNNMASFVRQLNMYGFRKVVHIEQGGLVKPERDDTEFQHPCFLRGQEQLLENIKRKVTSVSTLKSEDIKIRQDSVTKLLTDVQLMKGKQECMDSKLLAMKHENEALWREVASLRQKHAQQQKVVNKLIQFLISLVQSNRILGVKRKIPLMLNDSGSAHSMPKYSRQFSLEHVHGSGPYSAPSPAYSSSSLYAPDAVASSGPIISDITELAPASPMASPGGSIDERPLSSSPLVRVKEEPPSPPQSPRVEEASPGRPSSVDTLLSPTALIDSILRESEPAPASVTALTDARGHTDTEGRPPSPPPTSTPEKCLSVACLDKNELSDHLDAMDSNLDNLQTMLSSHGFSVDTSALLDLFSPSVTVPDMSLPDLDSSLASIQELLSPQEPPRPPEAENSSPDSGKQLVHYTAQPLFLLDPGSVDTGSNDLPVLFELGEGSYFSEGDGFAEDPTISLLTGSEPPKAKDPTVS
Method in brief: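 Using HepG2 with transfected cis-driven reporter constructs, compound effects on endogenous factor activity are scored as reporter mRNA change at 24 h. Detection: RT-PCR, HpaI digestion, capillary electrophoresis; bidirectional fitting to DMSO.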

[9] = ATG_MRE_CIS: Attagene CIS-FACTORIAL HepG2 Assay for human Metal Responsive Element (MRE) (AID 2282954); settings: HepG2 MRE cis-reporter transcription, Attagene multiplex; actives raise or lower the signal
Method in brief: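 Step one: transfect HepG2 with cis-regulated reporter units. Step two: dose 24 h. Step three: isolate RNA, RT-PCR, 6-FAM label, HpaI digest, capillary electrophoresis. Fit bidirectionally to DMSO.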

[10] = ATG_PBREM_CIS: Attagene CIS-FACTORIAL HepG2 Assay for human Phenobarbital-responsive Enhancer Module (PBREM) (AID 2282955); settings: HepG2 PBREM cis-reporter, Attagene multiplexed transcription; actives raise or lower the signal
Method in brief: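 Endogenous transcription factor activity was read from reporter transcripts in transiently transfected human HepG2 liver cells after 24 h dosing. RT-PCR products were fluorescently labelled, HpaI-cut and sized by capillary electrophoresis; activity fitted bidirectionally against DMSO baseline.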

[11] = molecular target: Paired box protein Pax-6 (Homo sapiens) (UniProt P26367); assay: ATG_Pax6_CIS: Attagene CIS-FACTORIAL HepG2 Assay for human Paired Box 6 (PAX6) (AID 2282956); settings: HepG2 CIS-FACTORIAL PAX6 reporter transcription, RNA readout; actives raise or lower the signal
Chain of Paired box protein Pax-6 (Homo sapiens) (P26367 whole entry, looked up): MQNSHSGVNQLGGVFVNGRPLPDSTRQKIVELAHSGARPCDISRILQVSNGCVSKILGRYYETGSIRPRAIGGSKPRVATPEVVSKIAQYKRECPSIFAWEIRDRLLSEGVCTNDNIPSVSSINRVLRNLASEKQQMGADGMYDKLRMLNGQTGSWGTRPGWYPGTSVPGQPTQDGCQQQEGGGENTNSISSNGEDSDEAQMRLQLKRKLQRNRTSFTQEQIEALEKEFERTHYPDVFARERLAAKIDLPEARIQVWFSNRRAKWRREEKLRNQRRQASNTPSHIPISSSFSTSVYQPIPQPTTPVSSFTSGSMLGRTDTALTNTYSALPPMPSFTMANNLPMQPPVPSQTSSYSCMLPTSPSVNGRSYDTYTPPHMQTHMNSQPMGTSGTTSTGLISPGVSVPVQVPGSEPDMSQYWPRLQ
Method in brief: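 Transient MRTU transfection of HepG2 → compound exposure 24 h → TriZol RNA, oligo(dT) RT → PCR, 6-FAM primer extension, HpaI cut → capillary electrophoresis; activity fitted both directions against DMSO.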

[12] = ATG_PXRE_CIS: Attagene CIS-FACTORIAL HepG2 Assay for human Pregnane X Receptor Element (PXRE) (AID 2282957); settings: HepG2 Attagene CIS-FACTORIAL PXRE reporter, mRNA; actives raise or lower the signal
Method in brief: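 Cis-element reporter mRNA in human hepatoma HepG2 cells is measured 24 h post-dosing by RT-PCR, primer-extension labeling and capillary electrophoresis; gain or loss of signal is fitted relative to DMSO.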

[13] = ATG_PPRE_CIS: Attagene CIS-FACTORIAL HepG2 Assay for human Peroxisome Proliferator-activated Response Element (PPRE) (AID 2282958); settings: HepG2 PPRE cis-element reporter, Attagene transcription factor profiling; actives raise or lower the signal
Method in brief: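 Endogenous PPRE-driven transcription is measured in HepG2 cells carrying transfected multi-reporter constructs. Reporter transcripts are quantified by RT-PCR, HpaI digestion and capillary electrophoresis 24 h after dosing. DMSO baseline, bidirectional fit.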

[14] = ATG_RORE_CIS: Attagene CIS-FACTORIAL HepG2 Assay for human RAR-related Orphan Receptor Element (RORE) (AID 2282959); settings: HepG2 Attagene cis-factorial RORE reporter, mRNA; actives raise or lower the signal
Method in brief: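 RORE reporter transcripts reflecting endogenous factor activity were read after 24 h compound exposure of transfected HepG2 cells, using reverse transcription, PCR, fluorescent labelling and capillary electrophoresis sizing. Gain or loss fitted against DMSO.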

[15] = ATG_Sox_CIS: Attagene CIS-FACTORIAL HepG2 Assay for human SRY-box transcription factor (SOX) (AID 2282960); settings: HepG2 Attagene cis-factorial SOX reporter, mRNA; actives raise or lower the signal
Method in brief: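 Reporter transcripts, measured by RT-PCR and capillary electrophoresis of labelled fragments, report endogenous SOX transcription factor activity. Transiently transfected human HepG2 cells receive chemical for 24 h; changes in either direction are fitted relative to DMSO.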

[16] = molecular target: Transcription factor Sp1 (Homo sapiens) (UniProt P08047); assay: ATG_Sp1_CIS: Attagene CIS-FACTORIAL HepG2 Assay for human Specificity Protein 1 (Sp1) (AID 2282961); settings: HepG2 Sp1 cis-reporter transcription, actives raise or lower the signal
Chain of Transcription factor Sp1 (Homo sapiens) (P08047 whole entry, looked up): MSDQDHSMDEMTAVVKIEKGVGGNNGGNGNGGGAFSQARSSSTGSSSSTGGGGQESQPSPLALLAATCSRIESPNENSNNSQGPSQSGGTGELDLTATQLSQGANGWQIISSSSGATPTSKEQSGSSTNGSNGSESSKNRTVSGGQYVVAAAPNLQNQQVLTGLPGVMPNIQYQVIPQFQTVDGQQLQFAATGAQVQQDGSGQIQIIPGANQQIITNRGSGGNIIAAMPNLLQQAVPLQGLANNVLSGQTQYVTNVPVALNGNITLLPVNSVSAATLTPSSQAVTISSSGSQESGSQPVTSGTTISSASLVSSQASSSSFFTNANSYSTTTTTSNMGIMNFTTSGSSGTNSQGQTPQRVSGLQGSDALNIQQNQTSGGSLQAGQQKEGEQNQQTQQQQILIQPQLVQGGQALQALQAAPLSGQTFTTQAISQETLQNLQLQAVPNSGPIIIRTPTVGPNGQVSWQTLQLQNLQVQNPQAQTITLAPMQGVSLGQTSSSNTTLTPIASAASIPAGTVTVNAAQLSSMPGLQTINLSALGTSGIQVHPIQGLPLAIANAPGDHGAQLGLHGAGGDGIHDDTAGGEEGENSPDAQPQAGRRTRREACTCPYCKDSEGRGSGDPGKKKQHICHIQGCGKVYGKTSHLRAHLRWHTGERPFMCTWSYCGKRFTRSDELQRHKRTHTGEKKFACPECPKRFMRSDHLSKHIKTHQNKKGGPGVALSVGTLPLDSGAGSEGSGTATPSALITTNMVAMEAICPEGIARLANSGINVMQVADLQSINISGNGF
Method in brief: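 Read-out is reporter transcript level, measured by RT-PCR and fluorescent capillary electrophoresis after 24 h chemical treatment. System: transiently transfected HepG2 cells reporting endogenous transcription factor activity; gain or loss fitted against DMSO baseline.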

[17] = ATG_SREBP_CIS: Attagene CIS-FACTORIAL HepG2 Assay for human Sterol Regulatory Element Binding (SREBP) (AID 2282962); settings: HepG2 Attagene cis-factorial SREBP reporter, mRNA; actives raise or lower the signal
Method in brief: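 Transfected HepG2 (cis-regulated reporter library, endogenous TFs) → compound 24 h → total RNA → oligo(dT) RT → reporter-specific PCR → FAM primer extension, HpaI cut → CE fluorescence. Fit bidirectional vs DMSO.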

[18] = molecular target: Signal transducer and activator of transcription 3 (Homo sapiens) (UniProt P40763); assay: ATG_STAT3_CIS: Attagene CIS-FACTORIAL HepG2 Assay for human Signal Transducer and Activator of Transcription 3 (STAT3) (AID 2282963); settings: HepG2, Attagene cis-factorial STAT3 reporter transcription; actives raise or lower the signal
Chain of Signal transducer and activator of transcription 3 (Homo sapiens) (P40763 whole entry, looked up): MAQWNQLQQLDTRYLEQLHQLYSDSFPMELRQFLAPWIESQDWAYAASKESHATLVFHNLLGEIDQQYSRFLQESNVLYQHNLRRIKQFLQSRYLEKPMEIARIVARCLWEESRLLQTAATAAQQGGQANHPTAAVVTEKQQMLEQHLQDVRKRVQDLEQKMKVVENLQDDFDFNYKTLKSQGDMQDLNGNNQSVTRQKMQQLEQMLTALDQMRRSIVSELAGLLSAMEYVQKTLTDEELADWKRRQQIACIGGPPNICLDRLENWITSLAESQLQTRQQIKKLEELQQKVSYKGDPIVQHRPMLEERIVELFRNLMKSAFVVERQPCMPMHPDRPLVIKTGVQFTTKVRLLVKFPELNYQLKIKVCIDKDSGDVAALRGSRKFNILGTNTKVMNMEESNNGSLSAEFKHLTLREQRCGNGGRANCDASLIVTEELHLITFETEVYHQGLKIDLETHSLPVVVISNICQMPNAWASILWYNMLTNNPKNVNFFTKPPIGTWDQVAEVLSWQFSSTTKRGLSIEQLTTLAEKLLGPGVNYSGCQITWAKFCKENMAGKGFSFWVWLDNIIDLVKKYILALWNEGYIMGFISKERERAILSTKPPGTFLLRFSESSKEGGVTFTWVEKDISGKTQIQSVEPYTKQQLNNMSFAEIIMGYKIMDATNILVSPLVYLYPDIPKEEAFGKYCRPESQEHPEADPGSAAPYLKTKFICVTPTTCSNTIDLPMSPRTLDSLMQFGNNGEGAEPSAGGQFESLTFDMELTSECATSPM
Method in brief: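 Transcript-level reporter assay. HepG2 transient MRTU transfection, 24 h exposure, fluorescence detection after RT-PCR and CE; DMSO baseline.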

[19] = ATG_TA_CIS: Attagene CIS-FACTORIAL HepG2 Assay for human TA Basal Promoter (AID 2282964); settings: HepG2 Attagene CIS-factorial TA basal promoter reporter; actives raise or lower the signal
Method in brief: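 Transient MRTU transfection of HepG2 preceded 24 h compound exposure. Reporter mRNA levels were then read by RT-PCR with capillary electrophoresis, and this background-control endpoint was fitted bidirectionally to DMSO.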

Measured: AC50

O=C(c1ccccc1)c1ccc(O)cc1O
active: [12] 48.6 µM
inactive: [1] | [2] | [3] | [4] | [5] | [6] | [7] | [8] | [9] | [10] | [11] | [13] | [14] | [15] | [16] | [17] | [18] | [19]

CCOCOCC
inactive: [1] | [2] | [3] | [4] | [5] | [7] | [8] | [10] | [12] | [13] | [14] | [15] | [16] | [17] | [18]

CN1CN(C)CN(C)C1
active: [3] 74.3 µM | [8] 160 µM | [12] 49.5 µM
inactive: [1] | [2] | [4] | [5] | [6] | [7] | [10] | [11] | [13] | [14] | [15] | [16] | [17] | [18]

C#CC(O)CCC (stereo unspecified)
inactive: [1] | [2] | [3] | [4] | [5] | [6] | [7] | [8] | [9] | [10] | [11] | [12] | [13] | [14] | [15] | [16] | [17] | [18] | [19]

CCOC(OCC)OCC
inactive: [1] | [2] | [3] | [4] | [5] | [7] | [8] | [9] | [10] | [11] | [13] | [14] | [15] | [16] | [17] | [18] | [19]
active: [12] 28 µM

C[Si](C)O[Si](C)C
inactive: [1] | [2] | [4] | [5] | [6] | [7] | [8] | [9] | [10] | [11] | [12] | [13] | [14] | [15] | [16] | [17] | [18] | [19]

Nc1c(Br)cc([N+](=O)[O-])cc1Br
inactive: [1] | [2] | [4] | [5] | [6] | [7] | [8] | [9] | [10] | [11] | [13] | [14] | [15] | [16] | [17] | [18] | [19]
active: [12] 26.7 µM

CCn1c2ccccc2c2ccccc21
active: [12] 26.2 µM | [16] 167 µM | [17] 153 µM
inactive: [1] | [2] | [3] | [4] | [5] | [7] | [8] | [10] | [11] | [13] | [14] | [15] | [18] | [19]

CCN(CC)c1ccc2c(c1)Oc1cc(N(CC)CC)ccc1C21OC(=O)c2ccccc21
active: [3] 55.3 µM | [12] 1.04 µM | [17] 17.6 µM
inactive: [1] | [2] | [4] | [5] | [6] | [7] | [8] | [9] | [10] | [13] | [14] | [15] | [16] | [18] | [19]

Cc1cc(O)c(C(C)(C)C)cc1C(C)(C)C
active: [1] 2.87 µM | [3] 17.2 µM | [12] 2.92 µM | [16] 11.1 µM | [17] 8.33 µM
inactive: [2] | [4] | [5] | [7] | [8] | [10] | [11] | [13] | [14] | [15] | [18]

CCCCCCCCCCCCCCCCC
inactive: [1] | [2] | [3] | [4] | [5] | [6] | [7] | [8] | [10] | [11] | [13] | [14] | [15] | [16] | [17] | [18] | [19]
active: [12] 27.2 µM

O=S(=O)(OCC(F)(F)F)C(F)(F)C(F)(F)C(F)(F)C(F)(F)F
inactive: [1] | [2] | [4] | [5] | [6] | [7] | [8] | [9] | [10] | [11] | [12] | [13] | [14] | [15] | [16] | [17] | [18] | [19]
active: [3] 63.2 µM

CCOC(=O)C1CC(=O)C(=C(O)C2CC2)C(=O)C1 (stereo unspecified)
inactive: [1] | [2] | [3] | [4] | [5] | [6] | [7] | [8] | [10] | [13] | [14] | [15] | [16] | [17] | [18]
active: [12] 77.3 µM

Cc1cc(=O)[nH]c(C(C)C)n1
inactive: [1] | [2] | [3] | [4] | [5] | [6] | [7] | [8] | [10] | [11] | [12] | [13] | [14] | [15] | [16] | [17] | [18] | [19]
